Drawing on publication PMC7862700, “An all-to-all approach to the identification of sequence-specific readers for epigenetic DNA modifications on cytosine”, this text covers binding signal for eight sequences.

Holding throughout (assay): DAPPL (digital affinity profiling via proximity ligation, sequencing); 10 mM Tris-HCl pH 7.5, 50 mM NaCl, 1 mM DTT, 4% glycerol, room temperature, 30 min; GST-TFs on glutathione beads, 16-mer random dsDNA library, 0.1% formaldehyde crosslink after washing; high values mean tight binding
What all share (settings): protein: recombinant; tags: N-terminal GST; dsDNA, one strand shown

Assay [1] deals with T1, FLI1 (Homo sapiens, UniProt Q01543 1-452).
T1 sequence: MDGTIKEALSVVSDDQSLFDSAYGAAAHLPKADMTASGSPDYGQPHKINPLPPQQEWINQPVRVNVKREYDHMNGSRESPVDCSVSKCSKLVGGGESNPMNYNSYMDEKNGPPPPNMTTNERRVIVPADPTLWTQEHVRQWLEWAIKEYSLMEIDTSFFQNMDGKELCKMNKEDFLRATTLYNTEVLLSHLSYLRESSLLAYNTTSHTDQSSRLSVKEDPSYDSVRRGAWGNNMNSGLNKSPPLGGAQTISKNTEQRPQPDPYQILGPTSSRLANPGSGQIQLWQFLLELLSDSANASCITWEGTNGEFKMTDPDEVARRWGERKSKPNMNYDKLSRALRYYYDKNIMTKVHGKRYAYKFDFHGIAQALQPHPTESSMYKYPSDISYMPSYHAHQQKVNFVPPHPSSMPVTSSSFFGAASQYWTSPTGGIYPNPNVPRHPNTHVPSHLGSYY
The procedure, abridged: (§1)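 Binding signal is given per hexamer as its read frequency for a factor divided by its frequency in the tag-only sample. GST-fused human transcription factors were expressed in yeast, captured on glutathione beads, barcoded with DNA and pooled with that sample, then incubated with 200 nmole of a 16-mer random double-stranded DNA library in Tris/NaCl/DTT/glycerol buffer for 30 min at room temperature. The pools were then washed, crosslinked, proximity-ligated, amplified by PCR and sequenced on an Illumina NextSeq500.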

Assay [2] deals with T2, ELK1 (Homo sapiens, UniProt P19419 1-428).
T2 sequence: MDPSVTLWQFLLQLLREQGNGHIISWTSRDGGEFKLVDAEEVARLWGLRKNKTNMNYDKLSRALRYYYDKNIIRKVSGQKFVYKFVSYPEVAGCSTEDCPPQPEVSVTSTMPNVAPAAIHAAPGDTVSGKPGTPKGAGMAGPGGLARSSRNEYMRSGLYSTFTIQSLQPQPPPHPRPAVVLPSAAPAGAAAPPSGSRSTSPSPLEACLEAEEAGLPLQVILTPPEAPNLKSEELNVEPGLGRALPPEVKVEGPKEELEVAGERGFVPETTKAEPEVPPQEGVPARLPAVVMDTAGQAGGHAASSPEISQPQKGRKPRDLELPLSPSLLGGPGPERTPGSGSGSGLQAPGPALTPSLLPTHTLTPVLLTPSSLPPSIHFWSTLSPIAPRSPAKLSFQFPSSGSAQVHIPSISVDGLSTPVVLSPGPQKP
In short, it runs like this:
as §1

The target of assay [3] is T3, GABPA (Homo sapiens, UniProt Q06546 1-454).
T3 sequence: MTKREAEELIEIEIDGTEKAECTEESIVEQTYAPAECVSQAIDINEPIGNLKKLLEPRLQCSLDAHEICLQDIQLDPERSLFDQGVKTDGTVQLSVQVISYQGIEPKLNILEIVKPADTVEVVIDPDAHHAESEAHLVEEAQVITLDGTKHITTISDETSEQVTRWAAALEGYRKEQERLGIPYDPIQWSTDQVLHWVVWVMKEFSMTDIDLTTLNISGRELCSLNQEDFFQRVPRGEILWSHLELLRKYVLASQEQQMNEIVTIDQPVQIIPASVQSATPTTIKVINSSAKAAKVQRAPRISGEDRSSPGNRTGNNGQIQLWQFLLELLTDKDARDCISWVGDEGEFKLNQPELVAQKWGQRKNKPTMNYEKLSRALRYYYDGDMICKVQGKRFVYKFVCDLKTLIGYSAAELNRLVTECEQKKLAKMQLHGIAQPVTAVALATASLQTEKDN
The procedure, abridged:
as §1

Assay [4] has as its target T4, ERG (Homo sapiens, UniProt P11308 1-479).
T4 sequence: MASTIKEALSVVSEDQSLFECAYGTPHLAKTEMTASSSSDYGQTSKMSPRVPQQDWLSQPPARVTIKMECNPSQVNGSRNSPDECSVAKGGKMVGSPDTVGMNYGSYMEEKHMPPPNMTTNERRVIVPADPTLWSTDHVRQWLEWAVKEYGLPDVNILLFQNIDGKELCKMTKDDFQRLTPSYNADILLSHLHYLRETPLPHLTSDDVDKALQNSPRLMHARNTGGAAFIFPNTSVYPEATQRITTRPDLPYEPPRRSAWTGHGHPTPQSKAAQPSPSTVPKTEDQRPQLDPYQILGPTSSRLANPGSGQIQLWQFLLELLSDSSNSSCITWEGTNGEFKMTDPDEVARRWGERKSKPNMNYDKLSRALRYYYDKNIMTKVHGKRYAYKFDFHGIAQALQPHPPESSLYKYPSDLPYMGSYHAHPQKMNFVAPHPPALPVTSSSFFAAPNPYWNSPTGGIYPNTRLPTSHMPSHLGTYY
The procedure, abridged:
as §1

Assay [5] addresses ELF1 (Homo sapiens, UniProt P32519 1-619). The procedure, abridged: as §1
Assay [6] has as its target T5, EHF (Homo sapiens, UniProt Q9NZC4 1-300).
T5 sequence: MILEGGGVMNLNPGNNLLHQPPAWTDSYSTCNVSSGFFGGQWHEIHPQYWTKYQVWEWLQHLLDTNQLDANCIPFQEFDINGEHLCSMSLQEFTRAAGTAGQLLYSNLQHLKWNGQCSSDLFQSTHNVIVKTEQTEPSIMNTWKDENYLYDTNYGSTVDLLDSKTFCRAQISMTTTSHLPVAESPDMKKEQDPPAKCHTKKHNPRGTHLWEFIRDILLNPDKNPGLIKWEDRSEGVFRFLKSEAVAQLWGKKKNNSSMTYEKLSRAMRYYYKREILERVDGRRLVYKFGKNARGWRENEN
In short, it runs like this: as §1

The target of assay [7] is SPI1 (Homo sapiens, UniProt P17947 1-270). In short, it runs like this: as §1
Assay [8] has as its target SPIB (Homo sapiens, UniProt Q01892 1-262). In short, it runs like this: as §1
The target in assay [9] is T6, ELK3 (Homo sapiens, UniProt P41970 1-407).
T6 sequence: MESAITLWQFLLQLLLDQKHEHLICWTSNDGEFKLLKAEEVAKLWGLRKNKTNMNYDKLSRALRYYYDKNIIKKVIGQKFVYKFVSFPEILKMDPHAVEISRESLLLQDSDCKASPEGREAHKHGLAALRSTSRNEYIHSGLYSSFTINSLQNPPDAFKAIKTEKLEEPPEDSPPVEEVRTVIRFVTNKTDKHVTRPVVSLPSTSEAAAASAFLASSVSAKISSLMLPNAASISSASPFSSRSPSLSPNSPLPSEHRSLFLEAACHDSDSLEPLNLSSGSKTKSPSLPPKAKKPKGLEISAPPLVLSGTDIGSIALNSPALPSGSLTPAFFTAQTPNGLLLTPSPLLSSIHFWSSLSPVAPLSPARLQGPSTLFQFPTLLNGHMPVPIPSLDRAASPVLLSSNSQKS
The procedure, abridged: as §1

Sequence of ELF1 (P32519 whole entry): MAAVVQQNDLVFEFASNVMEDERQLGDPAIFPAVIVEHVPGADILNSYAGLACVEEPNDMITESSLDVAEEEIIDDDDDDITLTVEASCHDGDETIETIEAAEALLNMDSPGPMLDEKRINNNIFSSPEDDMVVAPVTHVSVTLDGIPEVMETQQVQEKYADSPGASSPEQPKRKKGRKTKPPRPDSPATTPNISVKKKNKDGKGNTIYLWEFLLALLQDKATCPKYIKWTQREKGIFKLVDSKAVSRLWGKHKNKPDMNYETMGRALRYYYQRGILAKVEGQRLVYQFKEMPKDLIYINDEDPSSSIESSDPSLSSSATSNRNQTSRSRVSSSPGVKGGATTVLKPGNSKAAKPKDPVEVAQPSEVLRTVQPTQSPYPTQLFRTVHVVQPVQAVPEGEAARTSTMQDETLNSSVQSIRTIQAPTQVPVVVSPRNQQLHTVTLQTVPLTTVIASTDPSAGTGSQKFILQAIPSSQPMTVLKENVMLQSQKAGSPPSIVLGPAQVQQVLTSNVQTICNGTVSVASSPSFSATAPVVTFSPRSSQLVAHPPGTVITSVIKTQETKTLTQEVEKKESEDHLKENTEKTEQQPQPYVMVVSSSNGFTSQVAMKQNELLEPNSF
Sequence of SPIB (Q01892 whole entry): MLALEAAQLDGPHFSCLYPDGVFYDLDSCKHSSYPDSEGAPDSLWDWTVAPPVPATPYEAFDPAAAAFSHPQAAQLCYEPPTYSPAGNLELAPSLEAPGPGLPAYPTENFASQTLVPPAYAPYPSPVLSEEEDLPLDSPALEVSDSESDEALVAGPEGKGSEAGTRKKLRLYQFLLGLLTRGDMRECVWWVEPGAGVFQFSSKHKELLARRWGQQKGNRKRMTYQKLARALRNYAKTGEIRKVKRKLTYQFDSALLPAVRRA

Regarding TGCTAA, the binding signal in assay [1] is 1.24 fold enrichment (6-mer frequency, TF over GST control); in assay [2] it was 1.37 fold enrichment (6-mer frequency, TF over GST control); in assay [3] it was 1.18 fold enrichment (6-mer frequency, TF over GST control); in assay [4], 1.23 fold enrichment (6-mer frequency, TF over GST control); in assay [5], 1.22 fold enrichment (6-mer frequency, TF over GST control); in [6], 1.27 fold enrichment (6-mer frequency, TF over GST control). Besides, the binding signal was 1.34 fold enrichment (6-mer frequency, TF over GST control) in [7]; 1.28 fold enrichment (6-mer frequency, TF over GST control) in assay [8]; 1.29 fold enrichment (6-mer frequency, TF over GST control) in [9].

For the sequence GATTTT, the binding signal was 1.16 fold enrichment (6-mer frequency, TF over GST control) in [1]; 1.15 fold enrichment (6-mer frequency, TF over GST control) in assay [2]; 1.21 fold enrichment (6-mer frequency, TF over GST control) in assay [3]; 1.12 fold enrichment (6-mer frequency, TF over GST control) in assay [4]; 1.12 fold enrichment (6-mer frequency, TF over GST control) in assay [5]; 1.18 fold enrichment (6-mer frequency, TF over GST control) in assay [6]. The binding signal in [7] was 1.12 fold enrichment (6-mer frequency, TF over GST control); in [8] it was 1.12 fold enrichment (6-mer frequency, TF over GST control); in assay [9], 1.07 fold enrichment (6-mer frequency, TF over GST control).

Regarding TATCGT, the binding signal was 1.18 fold enrichment (6-mer frequency, TF over GST control) in assay [1]; 1.28 fold enrichment (6-mer frequency, TF over GST control) in assay [2]; 1.04 fold enrichment (6-mer frequency, TF over GST control) in assay [3]; 1.14 fold enrichment (6-mer frequency, TF over GST control) in assay [4]; 1.14 fold enrichment (6-mer frequency, TF over GST control) in [5]; 1.1 fold enrichment (6-mer frequency, TF over GST control) in [6]. The binding signal in assay [7] is 1.07 fold enrichment (6-mer frequency, TF over GST control); in [8], 1.2 fold enrichment (6-mer frequency, TF over GST control); in assay [9], 1.18 fold enrichment (6-mer frequency, TF over GST control).

As for TAATCT, the binding signal is 1.39 fold enrichment (6-mer frequency, TF over GST control) in assay [1]; 1.34 fold enrichment (6-mer frequency, TF over GST control) in assay [2]; 1.33 fold enrichment (6-mer frequency, TF over GST control) in assay [3]; 1.38 fold enrichment (6-mer frequency, TF over GST control) in assay [4]; 1.4 fold enrichment (6-mer frequency, TF over GST control) in assay [5]; 1.44 fold enrichment (6-mer frequency, TF over GST control) in [6]. In addition, the binding signal in [7] is 1.33 fold enrichment (6-mer frequency, TF over GST control); in assay [8], 1.4 fold enrichment (6-mer frequency, TF over GST control); in assay [9] it was 1.46 fold enrichment (6-mer frequency, TF over GST control).

Turning to TCCGCC, the binding signal in assay [1] was 1.57 fold enrichment (6-mer frequency, TF over GST control); in assay [2] it was 1.61 fold enrichment (6-mer frequency, TF over GST control); in assay [3], 1.53 fold enrichment (6-mer frequency, TF over GST control); in [4], 1.69 fold enrichment (6-mer frequency, TF over GST control); in assay [5] it was 1.7 fold enrichment (6-mer frequency, TF over GST control); in assay [6] it was 1.73 fold enrichment (6-mer frequency, TF over GST control). The binding signal in assay [7] was 1.48 fold enrichment (6-mer frequency, TF over GST control); in [8], 1.54 fold enrichment (6-mer frequency, TF over GST control); in assay [9], 1.86 fold enrichment (6-mer frequency, TF over GST control).

Consider ATTTGA, for which the binding signal in [1] is 1.34 fold enrichment (6-mer frequency, TF over GST control); in [2] it was 1.1 fold enrichment (6-mer frequency, TF over GST control); in [3], 1.26 fold enrichment (6-mer frequency, TF over GST control); in [4], 1.23 fold enrichment (6-mer frequency, TF over GST control); in assay [5], 1.12 fold enrichment (6-mer frequency, TF over GST control); in assay [6], 1.27 fold enrichment (6-mer frequency, TF over GST control). Besides, the binding signal in assay [7] was 1.17 fold enrichment (6-mer frequency, TF over GST control); in [8], 1.36 fold enrichment (6-mer frequency, TF over GST control); in [9], 1.05 fold enrichment (6-mer frequency, TF over GST control).

Turning to AGCTCT, the binding signal is 1.19 fold enrichment (6-mer frequency, TF over GST control) in [1]; 1.25 fold enrichment (6-mer frequency, TF over GST control) in [2]; 1.17 fold enrichment (6-mer frequency, TF over GST control) in [3]; 1.11 fold enrichment (6-mer frequency, TF over GST control) in assay [4]; 1.23 fold enrichment (6-mer frequency, TF over GST control) in assay [5]; 1.18 fold enrichment (6-mer frequency, TF over GST control) in assay [6]. Moreover, the binding signal was 1.04 fold enrichment (6-mer frequency, TF over GST control) in assay [7]; 1.04 fold enrichment (6-mer frequency, TF over GST control) in assay [8]; 1.15 fold enrichment (6-mer frequency, TF over GST control) in assay [9].

Turning to AATGCC, the binding signal was 1.06 fold enrichment (6-mer frequency, TF over GST control) in assay [1]; 1.19 fold enrichment (6-mer frequency, TF over GST control) in assay [2]; 1.17 fold enrichment (6-mer frequency, TF over GST control) in [3]; 1.18 fold enrichment (6-mer frequency, TF over GST control) in [4]; 1.13 fold enrichment (6-mer frequency, TF over GST control) in assay [5]; 1.18 fold enrichment (6-mer frequency, TF over GST control) in [6]. The binding signal is 1.06 fold enrichment (6-mer frequency, TF over GST control) in assay [7]; 1.17 fold enrichment (6-mer frequency, TF over GST control) in assay [8]; 1.08 fold enrichment (6-mer frequency, TF over GST control) in [9].
